This is an account of results in PubChem BioAssay (NCATS).

The assay in a line: qHTS Assay for Lipid Storage Modulators (AID 1519). For activity change, negative = inhibition: % is set by controls: 0 for no effect and ±100 for the full control effect. Conditions: Drosophila S3 cells, BODIPY lipid droplet/cell ratio, laser cytometry, cells loaded with oleic acid. The source says:
NIH Molecular Libraries Probe Production Centers Network [MLPCN]
NIH Chemical Genomics Center [NCGC]
Assay Submitter (PI): Beller, Mathias; Max-Planck-Institut fur Biophysikalische Chemie
NCGC Assay Overview: Storing lipids as a reservoir for energy or the anabolism of elementary metabolites is a common feature of probably all cells and is conserved from bacteria to humans. The universal cellular lipid storage organelle is the so-called lipid storage droplet (LD). Although ubiquitous, LDs share a simple structure composed of a hydrophobic core that harbors the storage lipids, which is shielded by a droplet-specific phospholipid monolayer to which proteins are attached. The current model of LD biogenesis involves an incorporation of the lipid core into the membrane leaflets of the endoplasmic reticulum (ER) followed by a subsequent budding-like maturation of a LD, which ultimately pinches off. Once released, LD volume can increase by localized lipogenesis or fusion of existing droplets. Storage lipids are re-mobilized enzymatically by lipase activity. Lipase regulation in the adipocyte is heavily studied and involves multiple components including catecholamine signaling, the LD-associated proteins Perilipin and comparative gene identification-58 (CGI-58) and at least two lipases named hormone sensitive lipase (HSL) and adipocyte triglyceride lipase (ATGL). LD regulation outside of the adipocyte is poorly understood and only few components are known. However, there is an urgent need to learn more about ectopic fat depots as mislocalized storage of lipids, for example in the liver or muscle, is an eminent health problem associated with insulin resistance or the metabolic syndrome. We developed a laser-scanning cytometer assay to enable 1,536-well screening and combined the results of the small molecules screen with an RNAi database based on lipid storage.
NCGC Assay Protocol Summary:
We dispensed 4 uL of cells at 1.25 x 10^6 cells/mL into LoBase Aurora COC 1,536-well plates (black walled, clear bottom) with a bottle-valve solenoid-based dispenser (Aurora) to obtain 5,000 cells/well. Triacsin C (Sigma-Aldrich T-4540), an inhibitor of long-chain fatty acyl CoA synthetase that blocks synthesis of triglycerides, was used as a positive control for lipid under-storage. A total of 23 nL of compound solution of different concentrations were transferred to the assay plates using a Kalypsys pin tool equipped with a 1,536-pin array containing 10-nL slotted pins (FP1S10, 0.457-mm diameter, 50.8 mm long; V&P Scientific). One microliter of oleic acid (400 uM) was added, and the plate was lidded with stainless steel rubber gasket lined lids containing pinholes. […] Fluorescence was detected by excitation of the fluorophores with a 488-nm laser on an Acumen Explorer (TTP Lab Tech). The total intensity in channel 1 (500-530 nm) reflected lipid droplet accumulation. […] The ratio of the total intensity in PMT channel 1 over total intensity of channel 3 was also calculated. Percent activity was computed relative to an internal control (100% inhibited lipid droplet deposition due to the presence of 20 uM Triacsin C), which was added to 32 wells/plate.
(qHTS replaces the single test concentration by a dilution series.)

Where [1] appears, read: measured here: cell count channel max response.
The mark [2] stands for this setting: measured here: lipid channel max response.

Structures are written as SMILES. Where “and” joins values, the source holds several entries; their conditions need not be identical. Identical values can stand only once. Records with an inconclusive call do not appear. Calls of active or inactive are those of the source. Calls come from the whole dose curve.

As to `NCCc1c[nH]c2ccc(O)cc12`, the activity change, negative = inhibition runs as follows: (at 25.7 µM (top of the series)) -0.711% (inactive); (at 57.5 µM (top of the series)) 0.919% (inactive). Moreover, the max response reads like this: under setting [1], -5.09% and -12.1%; under setting [2], -6.32% and -9.72%.

Take `CC(=O)OCC1=C(C(=O)O)N2C(=O)[C@@H](N)[C@@H]2SC1`: the activity change, negative = inhibition (at 25.7 µM (top of the series)) was 1.55% (inactive). In addition, the max response by setting is: under setting [1], 7.67%; under setting [2], 10.5%.

Consider `C[C@@H]1O[C@H](C[N+](C)(C)C)C[C@H]1O`, for which, where the note is “at 57.5 µM (top of the series)”, the activity change, negative = inhibition was -2.01% (inactive). For the same compound, the max response worked out at 40.6% under setting [1] and 38% under setting [2].

Regarding `NC(=O)CN1CC(O)CC1=O` (stereo not given), the activity change, negative = inhibition (at 57.5 µM (top of the series)) is 3.41% (inactive). Further, the max response came out at 18.3% under setting [1] and 20.4% under setting [2].

For `CCC(=O)OC1CCC2C3CCC4=CC(=O)CC[C@@]4(C)C3CC[C@]12C` (stereo not given in full), where the note is “at 57.5 µM (top of the series)”, the activity change, negative = inhibition is 11.4% (inactive). Moreover, the max response runs as follows: under setting [1], 4.67%; under setting [2], 18.5%.

Take `C#CC1(O)CCC2C3CCC4=CC(=O)CCC4(C)C3CCC21C` (stereo not given): the activity change, negative = inhibition (at 57.5 µM (top of the series)) was 2.45% (inactive). Moreover, the max response by setting is: under setting [1], 10.4%; under setting [2], 15.6%.

As to `S=C(NC1CCCCC1)N1CCC(c2cnc[nH]2)CC1`, where the note is “at 57.5 µM (top of the series)”, the activity change, negative = inhibition was 0.457% (inactive). For the same compound, the max response under setting [1] worked out at 8.5% and the max response under setting [2] came to 6.88%.

Turning to `CN[C@@H](C)[C@H](O)c1ccccc1`, under “at 57.5 µM (top of the series)”, the activity change, negative = inhibition was -15% (inactive). Besides, the max response was -49.5% under setting [1] and -56.7% under setting [2].

Turning to `CN1C2CCC1CC(OC(=O)c1cc(Cl)cc(Cl)c1)C2` (stereo not given), for the setting “at 57.5 µM (top of the series)”, the activity change, negative = inhibition is -1.85% (inactive). In addition, the max response was -22.1% under setting [1] and -22.4% under setting [2].

With `C[N+]1(C)C2CCC1CC(OC(=O)C(CO)c1ccccc1)C2` (stereo not given), for the setting “at 57.5 µM (top of the series)”, the activity change, negative = inhibition was -1.3% (inactive). Further, the max response by setting is: under setting [1], -18.3%; under setting [2], -18.4%.

For `NC(N)=NOCCC(N)C(=O)O` (stereo not given), the activity change, negative = inhibition (at 57.5 µM (top of the series)) was 1.36% (inactive) and 1.85% (inactive). Also, the max response runs as follows: under setting [1], 3.95% and -21.7%; under setting [2], 4.87% and -17.2%.

As to `C#CCOC(=O)C1=CCCN(C)C1`, the activity change, negative = inhibition (at 57.5 µM (top of the series)) is 6% (inactive). Moreover, the max response under setting [1] stood at 13.4% and the max response under setting [2] was determined as 20.6%.

On to `CC[C@@H]1C(=O)OC[C@@H]1Cc1cncn1C`, for which the activity change, negative = inhibition (at 57.5 µM (top of the series)) is -0.176% (inactive) and -1.27% (inactive). For the same compound, the max response reads like this: under setting [1], 23.8% and 24.9%; under setting [2], 22.1% and 21.9%.
